Data on 60 molecules can be found in PubChem BioAssay AID1851 (National Center for Advancing Translational Sciences (NCATS), 2009).

Out of some 16,000 compounds screened, about 5,700 (36%) were called active. Roughly 24% stayed inconclusive and do not appear here. Calls follow the shape of the dose curve; as a rule, active = well fitted curve in the direction sought with a large enough effect; inconclusive = small, poorly fitted or top-dose-only effect, or effect the other way; inactive = no such curve, though single readings can be large or run the other way. The list shows a part of the results.
% is scaled to controls: 0 for no effect and ±100 for the full control effect.

The target in the assay is Cytochrome P450 1A2 (Homo sapiens) (UniProt P05177). The experiment in a line: Cytochrome panel assay with activity outcomes. The settings on record: recombinant CYP, pro-luciferin dealkylation, luminescence, p450-cyp1a2; series mostly up to 57.1 µM.
Sequence of Cytochrome P450 1A2 (Homo sapiens) (P05177 whole entry, looked up): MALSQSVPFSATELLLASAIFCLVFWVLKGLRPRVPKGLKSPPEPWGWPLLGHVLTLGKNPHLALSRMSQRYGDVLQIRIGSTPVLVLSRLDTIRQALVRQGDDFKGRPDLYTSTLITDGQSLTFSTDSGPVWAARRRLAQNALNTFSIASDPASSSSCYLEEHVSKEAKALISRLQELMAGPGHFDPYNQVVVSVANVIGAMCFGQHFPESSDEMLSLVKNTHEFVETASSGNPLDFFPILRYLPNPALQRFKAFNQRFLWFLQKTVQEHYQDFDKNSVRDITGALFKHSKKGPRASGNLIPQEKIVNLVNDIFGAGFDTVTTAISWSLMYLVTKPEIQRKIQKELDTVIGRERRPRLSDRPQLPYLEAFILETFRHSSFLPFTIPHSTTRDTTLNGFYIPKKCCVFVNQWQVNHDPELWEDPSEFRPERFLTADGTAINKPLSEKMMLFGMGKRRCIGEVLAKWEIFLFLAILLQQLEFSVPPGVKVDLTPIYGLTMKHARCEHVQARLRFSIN
Turning to `O=C(NC(=S)Nc1ccc(C(=O)N2CCOCC2)cc1)c1ccc([N+](=O)[O-])cc1`, the AC50 result is “inactive”.
In the case of `O=c1[nH]c(=O)n([C@@H]2C[C@H](O)[C@H](CO)O2)cc1I`, the AC50 entry is “inactive”.
On to `CCn1cc(C(=O)NCC(=O)OC)c2cc(OC)c(OC)cc2c1=O`, for which the AC50 entry is “inactive”.
Same read-out and setting: for `C=C1C(=O)C=C2CN(C(=O)c3ccccc3)[C@@](Cc3ccc(F)cc3)(C(=O)OC)[C@@H]12` the value was 15.8 µM (active); for `CCOC(=O)C1CCCN(C/C=C/c2ccccc2[N+](=O)[O-])C1` (stereo not given), 4.47 µM (active); for `Cc1ccc2nc(SCc3nc4c(cnn4-c4ccccc4)c(=O)[nH]3)[nH]c2c1`, 12.6 µM (active).
Consider `COc1cc(C)c(Br)cc1S(=O)(=O)NCc1ccccc1`, for which the AC50 was 10 µM (active).
Still for that read-out and setting: for `COCCNC(=O)CCCCCn1c(=S)[nH]c2ccccc2c1=O` the value was 14.1 µM (active); for `CCOC(=O)Cc1csc(NC(=O)c2sc3nc4ccc(CC)cc4cc3c2N)n1`, “inactive”; for `Clc1cc2c(c(CSC3=NCN(CC4CC4)CN3)c1)OCOC2`, 3.16 µM (active).
With `Cc1nc(/N=C(\N)Nc2ccccc2)nc2ccccc12`, the concentration at half-maximal activity (AC50) was 5.01 µM (active).
As for `Nc1nc(-c2cccc([N+](=O)[O-])c2)cc(-c2cc(-c3cccc([N+](=O)[O-])c3)nc(N)n2)n1`, the activity, negative = inhibition is 0.313% [at 2.29 µM] (inactive).
On to `CC(C)(C)N1C(=O)[C@H]2[C@H]3[C@H](O)[C@H](O)C/C(=N/NC(=O)OCc4ccccc4)[C@@H]3CC[C@@H]2C1=O`, for which the activity, negative = inhibition was -5.49% [at 11.4 µM] (inactive).
In the case of `CC(C)(C)c1cc(/C=C(\C#N)C(N)=S)cc(C(C)(C)C)c1O`, the AC50 is 12.6 µM (active).
On to `COC(=O)N1CCC2(CC1)CN(C(=O)Nc1ccccc1)C2`, for which the AC50 entry is “inactive”.
For the molecule `CC1=CC2=NC(=O)CC(C)(C(=O)N(CC(=O)NC(C)(C)C)Cc3cccs3)N2C=C1` (stereo not given), the AC50 entry was “inactive”.
With `CCc1cc2c(nc1CC)CCN(CC/C(C)=N/OC[C@H]1O[C@H](c3ccccc3)C=C[C@@H]1Oc1ccc(OC)cc1)C2`, the activity, negative = inhibition was 0.11% [at 11.4 µM] (inactive).
For the molecule `FC(F)(F)c1nnc2c(Sc3ccccc3)nc3ccc(Cl)cc3n12`, the AC50 is 0.708 µM (active).
As for `Cc1sc(N)c(C(=O)c2cccc(C(F)(F)F)c2)c1C`, the concentration at half-maximal activity (AC50) is 15.8 µM (active).
For the molecule `O=C1[C@@H]2[C@H]3[C@H](O)[C@H](O)C/C(=N/OCc4ccccc4)[C@H]3CC[C@H]2C(=O)N1c1ccc(F)cc1F`, the activity, negative = inhibition was -0.404% [at 11.4 µM] (inactive).
With `Cc1cnc(CNc2nc(-c3ccoc3)nc3ccccc23)cn1`, the AC50 was 2 µM (active).
For the molecule `CC(=O)N1CCN(c2nc(C)nc3sc4c(c23)CCC(C)C4)CC1` (stereo not given), the concentration at half-maximal activity (AC50) is 15.8 µM (active).
For the molecule `C=C(Br)CN(C)CC(=C)Br`, the activity, negative = inhibition was -4.98% [at 11.4 µM] (inactive).
As for `Cc1nn(-c2ccc(F)cc2)c(C)c1NS(=O)(=O)c1ccc2ccccc2c1`, the AC50 is 15.8 µM (active).
As for `O[C@@](CCN1CCCCC1)(c1ccccc1)[C@@H]1C[C@H]2C=C[C@@H]1C2`, the activity, negative = inhibition was -9.3% [at 25.6 µM] (inactive).
Regarding `CNc1cc(-c2ccccc2C(F)(F)F)ncn1`, the AC50 was 15.8 µM (active).
For `COC(=O)c1c(C)[nH]c(C)c1C(=O)c1ccccc1Cc1ccccc1`, the concentration at half-maximal activity (AC50) was 0.251 µM (active).
Take `CCC/C=C(\CCC)C(NC(=O)Oc1ccc(F)cc1)c1ccc(C(=O)OC)cc1` (stereo not given): the AC50 entry is “inactive”.
The same measure, in the same setting: for `O=C(Oc1ccccc1)N1CCC2(CC1)CCN(c1ncccn1)CC2` the value was “inactive”; for `Cc1cccc(Oc2ncc(-c3ccc(Cl)cc3)cn2)c1C`, 2.24 µM (active).
On to `O=C(/C=C\c1ccc(O)c(O)c1)O[C@@H]1C[C@](O)(C(=O)O)C[C@@H](O)[C@@H]1O`, for which the activity, negative = inhibition was 4.71% [at 25.6 µM] (inactive).
Regarding `Cc1cnc(CNc2cc(-c3cccc(C#N)c3)ncn2)cn1`, the AC50 is 15.8 µM (active).
Take `N[C@@H](CSCc1ccc(I)cc1)C(=O)O`: the activity, negative = inhibition is -12% [at 2.29 µM] (inactive).
For the molecule `COc1cc(NC(=O)c2cc3nc(-c4ccccc4)cc(-c4ccccc4)n3n2)cc(OC)c1OC`, the AC50 result is “inactive”.
Still for that read-out and setting: the same measure for `CC[C@]1(C)CC(=O)NC1=O`: “inactive”; for `COc1cccc(C2C3=C(CC(C)(C)CC3=O)OC(N)=C2[N+](=O)[O-])c1` (stereo not given): “inactive”; for `O=C(Cn1cnc2ccccc2c1=O)NCCC(=O)Nc1ccc2c(c1)OCCO2`: “inactive”.
Take `CC[C@@]12CCCN3CCc4c(n(c5ccccc45)[C@](O)(C(=O)OC)C1)[C@H]32`: the AC50 entry is “inactive”.
Turning to `COc1ccc2[nH]cc(CCNc3cc(-c4cccc(C#N)c4)ncn3)c2c1`, the half-maximal activity concentration (AC50) is 0.794 µM (active).
Take `CN(C)CCn1c(CO)nc2c1c(=O)n(C)c(=O)n2C`: the activity, negative = inhibition was -6.02% [at 11.4 µM] (inactive).
In the case of `Cc1nnc(SCC(=O)N2CC(=O)Nc3ccccc32)n1Cc1ccccc1`, the AC50 entry was “inactive”.
For the molecule `O=c1c(CCc2ccccc2)nc2cncnc2n1Cc1ccc(F)cc1`, the AC50 was 10 µM (active).
As for `Cc1ccc(-n2ccnc2SCC(=O)N(CC(C)C)C2CCS(=O)(=O)C2)c(C)c1` (stereo not given), the AC50 entry is “inactive”.
Same read-out and setting: for `OCCNc1nc2ccccc2[nH]1` the value was “inactive”; for `O=C1c2ccccc2-c2n[nH]c3cccc1c23`, 0.0158 µM (active).
The same measure, in the same setting: for `COc1cc(=O)n2c(n1)SCCC2` the value was “inactive”.
As for `COc1ccc2[nH]cc(CCNc3nc(-c4ccc(C(=O)N(C)C)cc4)nc4ccccc34)c2c1`, the AC50 is 15.8 µM (active).
Consider `COCCn1c(=O)c(-c2cn(C)c3ccccc23)nc2cncnc21`, for which the AC50 is 0.398 µM (active).
On the same count and under the same terms, for `Clc1ccc(-c2nnc(-c3ccccc3)c(N3CCSCC3)n2)cc1` the value was 1.12 µM (active); for `CC(=O)SCC[N+](C)(C)C`, “inactive”.
In the case of `C[C@@H](CN(C)C)CN1c2ccccc2CCc2ccccc21`, the AC50 entry was “inactive”.
With `CSC1=N/C(=C\c2ccc(C)cc2)C(=O)S1`, the AC50 was 2.82 µM (active).
Turning to `COc1ccccc1CN1CCCC2(CCN(C(=O)c3cnccn3)CC2)C1`, the AC50 result is “inactive”.
Regarding `C=CCSc1nc2c(sc3nc(C)cc(C)c32)c(=O)[nH]1`, the AC50 was 1.12 µM (active).
As to `CCN1C(=O)[C@H]2[C@H]3[C@H](O)[C@H](O)C/C(=N/NC(=O)OCc4ccccc4)[C@@H]3CC[C@@H]2C1=O`, the activity, negative = inhibition is -2.34% [at 11.4 µM] (inactive).
Consider `O=C(Cc1ccc(Cl)cc1)Nc1cccc(-c2nnc(-c3ccco3)o2)c1`, for which the AC50 entry is “inactive”.
Turning to `COc1ccc2[nH]cc(CCNc3ncncc3-c3ccccc3C)c2c1`, the concentration at half-maximal activity (AC50) was 0.631 µM (active).
The same measure, in the same setting: for `O=C1C(Cl)=C(Nc2ccc(S(=O)(=O)Nc3ccccn3)cc2)C(=O)c2ccccc21` the value was 3.16 µM (active); for `Cn1c(=O)c2c(-c3cccc(F)c3)c3c(nc2n(C)c1=O)-c1ccccc1C3O` (stereo not given), “inactive”.
As for `CCOc1cc(C2CC(=O)c3c(ccc4ccccc34)N2)ccc1O` (stereo not given), the AC50 result was “inactive”.

As usually defined, the AC50 is the midpoint of the concentration-response curve, whichever way the signal moves.
